Experimental data taken from PubChem BioAssay (EPA / NIEHS).
Values joined by “and” are separate entries in the source; they are usually repeats but may differ in a detail not shown here. Equal values may be shown once. A structure can be active in one record and inactive in another. Active and inactive are the calls of the source. The calls were made as follows: active = hit-call score of the fitted dose curve at least 0.9, where 1 is the maximum; inactive = score below 0.9.

Columns and labels:
[1] = read-out: Vascular endothelial growth factor receptor 2 (Homo sapiens) (UniProt P35968); assay: BSK_4H_VEGFRII: BioMAP Diversity Plus: 4H Assay for Vascular endothelial growth factor receptor 2 (VEGFR2) Biomarker Activity (AID 2283031); conditions: primary human endothelial cells (HUVEC); actives raise or lower the signal;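 as to AC50: cell-surface VEGFR2 protein level quantified by ELISA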
Procedure, shortened: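 In this multiplexed HUVEC system, biomarker ELISA was performed after 24 h chemical exposure. Parallel SRB staining (TCA fixation, 560 nm) tracked cytotoxicity; DMSO served as baseline.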

[2] = read-out: Human Leukocyte Antigen - DR isotype (HLADR), HLA-DRA (gene 3122); assay: BSK_BE3C_HLADR: BioMAP Diversity Plus: BE3C Assay for Human Leukocyte Antigen - DR isotype (HLADR) Biomarker Activity (AID 2283032); conditions: primary human bronchial epithelial cells; actives raise or lower the signal
Procedure, shortened: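 Human primary bronchial epithelial cells in the BE3C system were exposed to chemicals for 24 h, after which HLA-DR levels were quantified by ELISA. Activity was fitted bidirectionally, gain or loss of signal, against DMSO as negative control and baseline.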

[3] = read-out: Vascular cell adhesion molecule 1 (VCAM1), VCAM1 (gene 7412); assay: BSK_4H_VCAM1: BioMAP Diversity Plus: 4H Assay for Vascular cell adhesion molecule 1 (VCAM1) Biomarker Activity (AID 2283033); conditions: primary human endothelial cells (HUVEC); actives raise or lower the signal;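 as to outcome: cell-surface VCAM-1 protein measured by ELISA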
Procedure, shortened: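 Primary human umbilical vein endothelial cells were exposed to chemicals for 24 h, after which VCAM-1 was quantified by ELISA. Responses were fitted bidirectionally against DMSO as negative control and activity baseline.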

[4] = read-out: Interferon-gamma inducible Protein 10 (IP10), CXCL10 (gene 3627); assay: BSK_BE3C_IP10: BioMAP Diversity Plus: BE3C Assay for Interferon-gamma inducible Protein 10 (IP10) Biomarker Activity (AID 2283034); conditions: primary human bronchial epithelial cells; actives raise or lower the signal
Procedure, shortened: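 Human primary bronchial epithelial cells were exposed to chemicals for 24 hours, after which IP-10 levels were measured by ELISA. Data were fitted bidirectionally against DMSO, which served as the negative control and activity baseline.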

[5] = read-out: Monokine induced gamma interferon (MIG), CXCL9 (gene 4283); assay: BSK_BE3C_MIG: BioMAP Diversity Plus: BE3C Assay for Monokine induced gamma interferon (MIG) Biomarker Activity (AID 2283035); conditions: primary human bronchial epithelial cells; actives raise or lower the signal;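 as to outcome: MIG protein measured by ELISA in BE3C cultures after 24 h of dosing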
Procedure, shortened: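 ELISA read-out of MIG in human lung bronchial epithelial primary cultures, 24 h post-dosing. Bidirectional curve fit vs DMSO baseline.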

[6] = read-out: Plasminogen activator inhibitor-1 (PAI1), SERPINE1 (gene 5054); assay: BSK_BE3C_PAI1: BioMAP Diversity Plus: BE3C Assay for Plasminogen activator inhibitor-1 (PAI1) Biomarker Activity (AID 2283037); conditions: primary human bronchial epithelial cells; actives raise or lower the signal
Procedure, shortened: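 Human primary bronchial epithelial cells were exposed to chemical for 24 h, then PAI-1 was quantified by ELISA. Activity was fitted bidirectionally relative to the DMSO negative control baseline.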

[7] = read-out: urokinase plasminogen activator (uPA), PLAU (gene 5328); assay: BSK_BE3C_uPA: BioMAP Diversity Plus: BE3C Assay for urokinase plasminogen activator (uPA) Biomarker Activity (AID 2283038); conditions: primary human bronchial epithelial cells; actives raise or lower the signal;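 as to outcome: uPA protein level quantified by ELISA in cell cultures; uPA read one day after compound addition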
Procedure, shortened: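 Using confluent primary human lung bronchial epithelial cultures, we dosed chemicals, waited 24 h, then ran a uPA ELISA, fitting bidirectionally against DMSO.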

[8] = read-out: Urokinase-type plasminogen activator receptor (uPAR), PLAUR (gene 5329); assay: BSK_BE3C_uPAR: BioMAP Diversity Plus: BE3C Assay for Urokinase-type plasminogen activator receptor (uPAR) Biomarker Activity (AID 2283039); conditions: primary human bronchial epithelial cells; actives raise or lower the signal;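 as to outcome: uPAR protein level measured by ELISA on the cells; cells exposed to compound for one day before measurement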
Procedure, shortened: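 Primary human bronchial epithelial cells were dosed with chemical and harvested 24 h later; uPAR was quantified by ELISA. Activity was fitted bidirectionally against DMSO as negative control and baseline.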

[9] = read-out: Interleukin-6 (IL6), IL6 (gene 3569); assay: BSK_CASM3C_IL6: BioMAP Diversity Plus: CASM3C Assay for Interleukin-6 (IL6) Biomarker Activity for (AID 2283040); conditions: primary human coronary artery smooth muscle cells; actives raise or lower the signal
[10] = read-out: Tissue plasminogen activator (tPA), PLAT (gene 5327); assay: BSK_BE3C_tPA: BioMAP Diversity Plus: BE3C Assay for Tissue plasminogen activator (tPA) Biomarker Activity (AID 2283041); conditions: primary human bronchial epithelial cells; actives raise or lower the signal;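 as to outcome: tPA level quantified by ELISA one day after compound addition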
Procedure, shortened: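 Human primary bronchial epithelial cells were dosed with chemical and tPA biomarker levels measured by ELISA 24 hours later. Activity was fitted bidirectionally against DMSO as negative control and baseline.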

Structure (SMILES)	outcome [1]	outcome [2]	outcome [3]	outcome [4]	outcome [5]	outcome [6]	outcome [7]	outcome [8]	outcome [9]	outcome [10]	AC50 [9]	AC50 [10]	AC50 [2]	AC50 [3]	AC50 [4]	AC50 [8]	AC50 [1]	AC50 [5]	AC50 [6]	AC50 [7]
CCCCOC(=O)CCCCCCCC(=O)OCCCC	inactive	inactive	inactive	inactive	inactive	inactive	inactive	inactive	inactive	inactive										
CN(C)C(=O)Nc1ccc(Oc2ccc(Cl)cc2)cc1	inactive	inactive	inactive	inactive	inactive	inactive	inactive	inactive			0.0427 µM (active)	4.19 µM (active)								
COc1ccc(OC)c(N=Nc2c(O)ccc3ccccc23)c1	inactive				inactive	inactive	inactive		inactive	inactive			3.41 µM (active)	20 µM (active)	6.72 µM (active)	5.41 µM (active)				
Oc1c(Cl)cc(Cl)c(Cl)c1Cc1c(O)c(Cl)cc(Cl)c1Cl							inactive			inactive	7.83 µM (active)		0.634 µM (active)	12.8 µM (active)	8.17 µM (active)	20 µM (active)	0.675 µM (active)	8.39 µM (active)	3.97 µM (active)	
C=C(C)C(=O)OCC(CC)(COC(=O)C(=C)C)COC(=O)C(=C)C	inactive	inactive		inactive	inactive	inactive	inactive	inactive	inactive	inactive				19.7 µM (active)						
Clc1cc(Cl)c(-c2c(Cl)c(Cl)cc(Cl)c2Cl)cc1Cl					inactive		inactive		inactive	inactive			12.9 µM (active)	8.56 µM (active)	17.5 µM (active)	1.98 µM (active)	10 µM (active)		10 µM (active)	
CCCCN(CCCC)C(=O)N(CCCC)CCCC											20 µM (active)	6.94 µM (active)	12.5 µM (active)	23.7 µM (active)	9.08 µM (active)	7.37 µM (active)	23.7 µM (active)	20 µM (active)	9.25 µM (active)	9.69 µM (active)
CC(=O)Nc1ccc(C(=O)CCl)cc1						inactive	inactive				10.6 µM (active)		15.1 µM (active)	6.74 µM (active)	25.6 µM (active)	31.7 µM (active)	9.38 µM (active)	33.3 µM (active)		
IC(I)I	inactive	inactive	inactive	inactive	inactive	inactive	inactive	inactive	inactive	inactive										
C=C(C)C(=O)OCCOCCOCCOCCOC(=O)C(=C)C	inactive	inactive	inactive	inactive	inactive	inactive	inactive	inactive	inactive	inactive										
CCOC(=O)C(C#N)=C(c1ccccc1)c1ccccc1	inactive	inactive	inactive	inactive	inactive	inactive	inactive	inactive	inactive	inactive				36.9 µM (active)						
CC(CN=Cc1ccccc1O)N=Cc1ccccc1O (stereo unspecified)	inactive	inactive	inactive	inactive	inactive	inactive	inactive	inactive	inactive	inactive	8.95 µM (active)	8.3 µM (active)								
O=C1OC[C@H](Cc2cccc(O)c2)[C@H]1Cc1cccc(O)c1	inactive	inactive	inactive	inactive	inactive	inactive	inactive	inactive	inactive	inactive										
C=C(C)C(=O)OCCOCCOCCOC(=O)C(=C)C	inactive		inactive	inactive	inactive	inactive	inactive	inactive	inactive	inactive			3.97 µM (active)							
c1ccc(CCc2ccccc2)cc1	inactive				inactive						26.8 µM (active)	30.6 µM (active)	30.3 µM (active)	35.9 µM (active)	29.7 µM (active)	20 µM (active)			29.3 µM (active)	28.9 µM (active)
C1=CC2C3C=CC(C3)C2C1 (stereo unspecified)	inactive	inactive	inactive	inactive	inactive	inactive	inactive	inactive	inactive	inactive										
CCCCCCC(CO)CCCC (stereo unspecified)	inactive	inactive	inactive	inactive	inactive	inactive	inactive	inactive	inactive	inactive										
c1ccc2cc(Nc3ccc(Nc4ccc5ccccc5c4)cc3)ccc2c1	inactive	inactive	inactive	inactive	inactive	inactive	inactive	inactive	inactive	inactive										
CC1(C)CCC[C@]2(C)[C@H]3CCO[C@]3(C)CC[C@@H]12	inactive		inactive	inactive	inactive	inactive	inactive	inactive			31.5 µM (active) and 16.6 µM (active)	23 µM (active) and 20 µM (active)	23.9 µM (active) and 28.6 µM (active)	30.4 µM (active)			31.9 µM (active)		36.4 µM (active)	26.2 µM (active)
CCC(C)c1cc([N+](=O)[O-])cc([N+](=O)[O-])c1OC(=O)OC(C)C (stereo unspecified)											34.1 µM (active)	13.6 µM (active)	15.3 µM (active)	8.04 µM (active)	11 µM (active)	35 µM (active)	9.93 µM (active)	33 µM (active)	20 µM (active)	33.7 µM (active)
C=CC(C)(O)CCC=C(C)C (stereo unspecified)	inactive	inactive	inactive	inactive	inactive	inactive	inactive	inactive	inactive	inactive										
CCCCCC(C=O)=Cc1ccccc1					inactive	inactive	inactive	inactive		inactive	32 µM (active)		33.1 µM (active)	30.5 µM (active)	30.6 µM (active)		31.3 µM (active)			
CN(C)C(=S)SC(=S)N(C)C	inactive					inactive			inactive	inactive			13.7 µM (active)	26.9 µM (active)	34.7 µM (active)	31.7 µM (active)		34.9 µM (active)		19.9 µM (active)
